The values below come from PubChem BioAssay (EPA / NIEHS).

The AC50 is the midpoint of the concentration-response curve, whichever way the signal moves.

Each structure is given as a SMILES string. Calls of active or inactive are those of the source. The calls were made as follows: active = hit-call score of the fitted dose curve at least 0.9, where 1 is the maximum; inactive = score below 0.9.

Chain of Hypoxia-inducible factor 1-alpha (Homo sapiens) (Q16665 whole entry, looked up): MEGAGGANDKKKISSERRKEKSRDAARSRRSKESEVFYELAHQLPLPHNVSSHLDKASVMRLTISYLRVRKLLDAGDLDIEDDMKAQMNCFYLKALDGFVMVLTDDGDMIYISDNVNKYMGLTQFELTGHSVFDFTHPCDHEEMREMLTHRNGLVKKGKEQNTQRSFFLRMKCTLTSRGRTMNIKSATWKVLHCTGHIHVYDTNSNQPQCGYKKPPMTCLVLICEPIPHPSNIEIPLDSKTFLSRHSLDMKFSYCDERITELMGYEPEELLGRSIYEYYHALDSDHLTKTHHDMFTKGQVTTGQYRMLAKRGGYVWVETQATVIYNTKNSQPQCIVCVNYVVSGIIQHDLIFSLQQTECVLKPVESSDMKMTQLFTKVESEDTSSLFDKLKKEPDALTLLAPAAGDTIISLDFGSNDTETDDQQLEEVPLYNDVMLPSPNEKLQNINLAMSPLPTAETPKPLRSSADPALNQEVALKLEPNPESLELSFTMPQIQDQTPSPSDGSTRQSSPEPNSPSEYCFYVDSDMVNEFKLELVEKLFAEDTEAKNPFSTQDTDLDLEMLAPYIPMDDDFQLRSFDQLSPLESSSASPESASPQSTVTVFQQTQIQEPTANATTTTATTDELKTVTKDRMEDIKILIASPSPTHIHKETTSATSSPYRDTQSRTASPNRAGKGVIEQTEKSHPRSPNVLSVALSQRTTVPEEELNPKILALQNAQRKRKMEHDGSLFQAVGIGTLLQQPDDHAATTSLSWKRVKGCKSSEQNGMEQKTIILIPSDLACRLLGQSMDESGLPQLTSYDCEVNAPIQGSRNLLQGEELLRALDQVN

This assay deals with Hypoxia-inducible factor 1-alpha (Homo sapiens) (UniProt Q16665). Briefly: ATG_HIF1a_CIS: Attagene CIS-FACTORIAL HepG2 Assay for human Hypoxia Inducible Factor 1 (HIF1A) (AID 2282951). As to conditions: HepG2 Attagene cis-factorial HIF1a reporter transcription; actives raise or lower the signal. The method, then:
ATG_CIS is a cell-based, multiplexed-readout assay that uses HepG2, a human liver cell line, with measurements taken at 24 hours after chemical dosing in a 24-well plate.ATG_HIF1a_CIS is one of 52 assay component(s) measured or calculated from the ATG_CIS assay. It is designed to make measurements of mRNA induction, a form of inducible reporter, as detected with fluorescence intensity signals by Reverse transcription polymerase chain reaction (RT-PCR) and Capillary electrophoresis technology.Data from the assay component ATG_HIF1a_CIS was analyzed into 1 assay endpoint. This assay endpoint, ATG_HIF1a_CIS, was analyzed with bidirectional fitting relative to DMSO as the negative control and baseline of activity. Using a type of inducible reporter, measures of mRNA for gain or loss-of-signal activity can be used to understand the reporter gene at the transcription factor-level as they relate to the gene HIF1A. Furthermore, this assay endpoint can be referred to as a primary readout, because this assay has produced multiple assay endpoints where this one serves a reporter gene function. To generalize the intended target to other relatable targets, this assay endpoint is annotated to the dna binding intended target family, where the subfamily is basic helix-loop-helix protein.
Human liver HepG2 cells are transiently transfected with multiple reporter transcription units (MRTUs) in 6-well plates using FuGene 6 reagent (Roche; 3 ml FuGene/1 mg DNA). The MRTU constructs are regulated by a cis-regulating element (promoter). […] A major difference between the CIS and TRANS system is that in CIS activities of endogenous TFs are measured, whereas the TRANS assay evaluates changes in activities of exogenous, chimeric NR-Gal4 proteins. […] At the end of 24 hour incubation, total RNA was isolated using TriZol reagent (Invitrogen). The isolated RNA is then reverse-transcribed using oligo(dT) primer and Mo-MLV reverse transcriptase (Invitrogen) with DNAse I (Ambion) treatment for 30 min. The one-tenth of the produced cDNA was amplified by PCR using Taq DNA polymerase (Invitrogen) and two reporter sequence-specific primers. The PCR products were fluorescently labeled by primer extension with 6-arboxyfluorescein (6-FAM) 5'-labeled reporter sequence-specific primer (2 min at 95 C, 20 s at 68 C and 10 min at 72 C) and these products were digested with 5U of HpaI (New England Biolabs) for 2h at 37 C. The fragments were purified using Qiaquick PCR columns (Qiagen), analyzed on an ABI 3130xL genetic analyzer (Applied Biosystems) with peak positions identified by using a set of X-rhodamine (ROX)-labeled MapMarker1000 molecular weight standards (BioVentures). The raw capillary electrophoresis data was processed using Attagraph software (Attagene).
For the compound `CCCCCOC(=O)c1ccccc1C(=O)OCCCCC`, the compound was called inactive.
Still for that read-out and setting: the result for `N#CC(Br)Br` reads “inactive”; that for `[As]#[In]`, “inactive”; that for `Clc1ccc(C(c2ccc(Cl)cc2)C(Cl)Cl)cc1`, “inactive”.
On the same count and under the same terms, as for `CN(C)C(=O)Nc1ccc(Cl)cc1`, the entry is “inactive”.
With `Cc1cc(N=Nc2ccccc2C)ccc1N`, the AC50 was 24.7 µM (active).
On to `C[C@]12C=CC3=C4CCC(=O)C=C4CC[C@H]3[C@@H]1CC[C@@H]2O`, for which the call was inactive.
Same read-out and setting: as for `OCCCl`, the entry is “inactive”; as for `Brc1ccc(Oc2ccccc2)cc1`, “inactive”; as for `CCN(CC)N=O`, “inactive”.
On the same count and under the same terms, the result for `O=[N+]([O-])c1ccc(Oc2ccc(Cl)cc2Cl)cc1` reads “inactive”; that for `CN(C)c1ccccc1`, “inactive”.
On the same count and under the same terms, as for `CC(C)(OOC(C)(C)c1ccccc1)c1ccccc1`, the entry is “inactive”; as for `Cc1ccc(N)cc1`, “inactive”.
Take `O=C(Nc1ccccc1)c1ccccc1I`: the compound was called inactive.
On the same count and under the same terms, as for `CC(O)CCO` (stereo not given), the entry is “inactive”; as for `CO[C@@H]1[C@H](OC(=O)NC(=O)CCl)CC[C@]2(CO2)[C@H]1[C@@]1(C)O[C@@H]1CC=C(C)C`, “inactive”.
Turning to `[Cl-].[Cl-].[Hg+2]`, the concentration at half-maximal activity (AC50) was 33.4 µM (active).
The same measure, in the same setting: the result for `CCCCCCCCOC(=O)c1ccc(C(=O)OCCCCCCCC)c(C(=O)OCCCCCCCC)c1` reads 23.7 µM (active).
`C1=Cc2cccc3cccc1c23`: the outcome was inactive.
As to `CC(C)(O)c1cnn2c(-c3ccc(F)c(-c4c(F)cccc4C#N)c3)cnc2n1`, the half-maximal activity concentration (AC50) is 26.8 µM (active).
As to `ClC1=C(Cl)[C@]2(Cl)[C@H]3[C@H]([C@@H]4C=C[C@H]3C4)[C@@]1(Cl)C2(Cl)Cl`, the call was inactive.
Regarding `c1ccc2c(c1)-c1cccc3cccc-2c13`, the outcome was inactive.
The same measure, in the same setting: as for `CCCCC(CC)COC(=O)c1ccc(C(=O)OCC(CC)CCCC)c(C(=O)OCC(CC)CCCC)c1` (stereo not given), the entry is “inactive”; as for `c1ccc2c(c1)oc1ccccc12`, “inactive”; as for `OCCOCCO`, “inactive”.
As for `O=[N+]([O-])C(Br)(CO)CO`, the concentration at half-maximal activity (AC50) is 25 µM (active).
Consider `O=C1CCCO1`, for which the compound was classed as inactive.
On the same count and under the same terms, as for `OCCCBr`, the entry is “inactive”.
Still for that read-out and setting: as for `CCC(C)c1ccc(O)cc1` (stereo not given), the entry is “inactive”; as for `Oc1ccccc1Cl`, “inactive”.
`Cc1cccc(N)c1N`: the AC50 was 2.66 µM (active).
Consider `Nc1cc(Cl)cc(C(=O)O)c1Cl`, for which the outcome was inactive.
`O=C(Oc1ccc(Br)cc1)N1CCN2CCC1CC2`: the concentration at half-maximal activity (AC50) is 34.6 µM (active).
For the compound `Cn1cc(-c2ccccc2)c(=O)c(-c2cccc(C(F)(F)F)c2)c1`, the outcome was inactive.
Same read-out and setting: as for `Clc1ccccc1Cl`, the entry is “inactive”; as for `CCCCCCCCCCCCCN1CC(C)OC(C)C1` (stereo not given), “inactive”; as for `CCCCOC(=O)c1ccccc1C(=O)OCc1ccccc1`, “inactive”.
For `COC(=O)c1ccccc1N`, the compound was called inactive.
On the same count and under the same terms, the result for `COC(=O)Nc1nc2ccccc2[nH]1` reads “inactive”.
